# According to ChEMBL document CHEMBL3988442, “University of Dundee, Small-Polar-MMV Screening Library” (2021):
# Molecular target: AMP-activated protein kinase, AMPK (Homo sapiens) (UniProt P54646+O43741+P54619+Q9UGJ0+Q9Y478+Q13131+Q9UGI9)
# Experiment: AMP-dependent Kinase enzyme assay. An in vitro enzyme assay that detects ADP turnover that is directly proportional to AMPK activity. This uses naive AMPK that is activated during the assay with MK-8722
# Assay type: functional
# Design: scale not given: direction of the effect not stated beside the values
# Settings: 30 µM
row,Structure (SMILES),Percent Effect [%]
1,Cc1nc[nH]c1CN1CCC(C2CCN(CCc3ccccc3)C2)CC1 (stereo not given),-0.168
2,O=C(Cc1cccs1)NCc1ccnc(C2CCCOC2)n1 (stereo not given),12.2
3,O=C(NCC(O)Cc1ccccc1)c1ccc2[nH]c(=O)[nH]c2c1 (stereo not given),11.7
4,Cc1cc(-c2ccnn2C)nc(C2CCN(S(C)(=O)=O)CC2)n1,9.22
5,CCn1ncnc1C1CC(=O)NCc2nc(N3CCOCC3)sc21 (stereo not given),-10.6
6,Cc1cc(CC(=O)NC2CCCN(c3ccccc3F)C2=O)n[nH]1 (stereo not given),10.6
7,CC(C)OCCCNC(=O)CN1CCN(c2nccs2)CC1,4.26
8,Cc1nc(S(=O)(=O)N2CCCCc3ccccc32)cn1C,0.965
9,CN(Cc1ccncc1)c1cncc(Br)c1,3.2
10,CCC(Nc1ccc(CCN2CCCCC2)cc1)C(N)=O (stereo not given),-12.9
11,O=C(Cc1cccnc1)N1CCCC(c2cc(C(F)(F)F)[nH]n2)C1 (stereo not given),2.17
12,C=C(C)CN(CC)C(=O)CN1CCCC1C(=O)N(C)C (stereo not given),3.77
13,CCn1cnnc1CCNS(=O)(=O)N1CCCC1c1ccco1 (stereo not given),-10.7
14,CCN1CC(CN(C)c2cc(C)nc(N)n2)Oc2ccccc21 (stereo not given),3.94
15,CN(CCO)Cc1cc(Cl)ccc1OCC(O)CN1CCCCCC1 (stereo not given),0.752
16,CN(Cc1n[nH]c2c1CCC2)C(=O)c1cc(-c2cccn2C)n[nH]1,-16.6
17,c1cn(-c2nccnc2C2CCCN(C3CCOCC3)C2)cn1 (stereo not given),10.1
18,COc1ccc(C(=O)N2CCN(C(=O)CCCc3cn[nH]c3)CC2)cc1,3.5
19,CCc1ccc2nc(-c3cnn(C)c3)cc(C(=O)N3CCOCC3)c2c1,8.54
20,COc1nc2c(cc1C(=O)NC(C)Cc1cc(C)n[nH]1)CCC2 (stereo not given),-15.8

row,Structure (SMILES),Percent Effect [%]
1,O=S(=O)(NCCCn1cncn1)c1ccc2c(c1)OCCO2,8.28
2,CCCS(=O)(=O)CC(=O)Nc1ccsc1,-1.52
3,CC(OCC1CC1)C(=O)Nc1cccc(C(=O)Nc2ccncc2)c1 (stereo not given),17.8
4,O=C(NCC[S+]([O-])Cc1ccccc1)c1ccc2[nH]c(=O)[nH]c2c1 (stereo not given),13.6
5,CN(CC1(CO)CCCC1)c1nc2c(c(=O)[nH]1)Cc1ccccc1OC2,6.29
6,CCc1oc(C(=O)OC)cc1Cn1cccc(C(F)(F)F)c1=O,6.73
7,CCc1nnc(NC(=O)NCCN(C)C(=O)OC(C)(C)C)s1,-3.38
8,Cc1cc(=O)n2nc(Oc3ccc(C#N)cc3Cl)sc2n1,-3.6
9,Cc1nn(C)c(C)c1CCC(=O)NCC1(C(N)=O)CCOCC1,1.16
10,CC(CCc1ncnn1Cc1cccc(Cl)c1)N1CCCC1 (stereo not given),7.16
11,Cn1ccnc1CNC(=O)c1cncc(C2CCNCC2)n1,1.13
12,CC(NCC(=O)NCC(=O)Nc1ccc(F)cc1)c1cccs1 (stereo not given),8.16
13,Cc1cn[nH]c1C1COCCN1Cc1c[nH]cn1 (stereo not given),8.68
14,CC(C)NC(=O)C1(Cc2ccccc2-c2ccccc2)CCCNC1 (stereo not given),13.9
15,CCN1CC2(CCC1=O)CCN(Cc1cccc(OC(F)F)c1)CC2,-0.304
16,CCOc1ccccc1-n1c(C2CC2)n[nH]c1=O,2.2
17,COCC(C)(O)CNC(=O)c1cc(-c2cc(OC)ccc2OC)nn1C (stereo not given),1.19
18,O=C(CCc1nnc(-c2ccsc2)o1)NCC1CCN(C2CC2)C1 (stereo not given),4.06
19,Cn1cnc(S(=O)(=O)N2CCCCc3ccccc32)c1,-0.149
20,CN(C)c1nc2c(c(=O)[nH]1)CCN(C(=O)C1CCCO1)C2 (stereo not given),2.77
